In all, about 360,000 compounds went through this assay and about 3,800 (1.1%) were called active. The sample holds actives, similar compounds and a random draw of the others, so the mix is not that of the screen.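 The calls were made as follows: active = compounds causing at least 50% loss of cell viability in the single-dose screen, relative to plate controls; inactive = the rest.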
Assay: viability loss with TRAIL in NB7+C8 cells, primary screen, TRAIL sensitizer project, cell-based, ATPlite luminescence (AID 624354)
Conditions: at 10 µM, hits give high values

Compound	inhibition (viability loss, TRAIL sensitization)
Cc1cnc(NC(=O)c2ccccn2)s1	56% (active)
C/C(=N\NC(=O)COc1ccc(C)cc1[N+](=O)[O-])c1ccc2c(c1)OCCO2	-2.67% (inactive)
CN(CCO)c1ccc(/C=N/Nc2nncc3ccccc23)cc1	95.3% (active)
CCOc1ccc(-c2nnc(-c3ccco3)o2)cc1	55.3% (active)
Cc1sc2ncn(CC(=O)NCCCC(=O)N3CCN(c4ccccc4F)CC3)c(=O)c2c1C	19.6% (inactive)
COc1ccc(CCc2nnc(CCC(=O)NCc3cnn(-c4ccccc4C)c3)o2)cc1	2.59% (inactive)
COc1ccc(C(C)NC(=S)NC2CCCCC2)cc1OC (configuration not stated)	-10.3% (inactive)
COc1ccccc1N1CCN(S(=O)(=O)c2ccc3c(c2)NC(=O)CS3)CC1	8.43% (inactive)
CCCc1cc(=O)[nH]c(SCC(=O)N2C(C)CCCC2C)n1 (configuration not stated)	-9.5% (inactive)
CCOc1ccc2nc(C(=O)N3CCCC(C)C3)sc2c1 (configuration not stated)	31.9% (inactive)
O=C1C2C3C=CC(C4CC34)C2C(=O)N1c1nccs1 (configuration not stated)	-2% (inactive)
O=C(CCl)N(Cc1cccc([N+](=O)[O-])c1)c1cccc(Cl)c1	92.3% (active)
CN1CCN(c2ccc(NC(=O)c3ccc4c(c3)OCCO4)cc2Cl)CC1	42.3% (inactive)
CCOc1cc(N2CCOCC2)c(OCC)cc1NC(=O)COc1cccc2cccnc12	53.6% (active)
Cc1nc2nc[nH]n2c(=O)c1NC(=O)c1cccc(OCC(C)C)c1	-7.44% (inactive)
CN(C)C1=NC[C@H](Cc2ccccc2)N1CCc1ccc(F)cc1	6.59% (inactive)
COc1ccc(NC(=O)CN2C(=O)COc3ccc(S(=O)(=O)N4CCOCC4)cc32)cc1	4.01% (inactive)
NC(=O)c1c(NC(=O)c2ccccc2)sc2c1CCCC2	53.3% (active)
CC(C)CNC(=S)NC(=O)c1ccc(Cl)cc1	-9.78% (inactive)
O=C(Nc1cccc(F)c1)N1C2CCC1CC(O)(c1cccnc1)C2 (configuration not stated)	-0.997% (inactive)
O=C(Nc1ccc2c(c1)OCCO2)C(C1CC1)N1CCC(Cc2ccccc2)CC1 (configuration not stated)	1.75% (inactive)
COc1ccc(-c2nc3ccc(Br)cn3c2Cc2ccc(C)cc2)cc1OC	3.92% (inactive)

Compound	inhibition (viability loss, TRAIL sensitization)
O=C(CC1SC(N2CCOCC2)=NC1=O)Nc1ccccc1F (configuration not stated)	7.68% (inactive)
COc1ccc(CN2C[C@H]3CON(C)[C@H]3C[C@H]2c2ccc(-c3cccc(F)c3)cc2)cc1	17% (inactive)
COc1cc(Nc2nc3ccc(Cl)cc3n3cnnc23)cc(OC)c1OC	6.53% (inactive)
O=C(OC12CC3CC(CC(C3)C1)C2)c1ccc(NCc2cc(O)ccc2O)cc1	86.4% (active)
O=S(=O)(Cc1ccccc1)c1nc2ccccc2n1Cc1ccccn1	-8.41% (inactive)
COc1cc2nnn(-c3ccncc3)c2cc1OC	-16.3% (inactive)
COc1ccccc1NC1=NC(c2ccc(Cl)cc2)N=C(N)N1 (configuration not stated)	-3.71% (inactive)
COc1ccc(C(=O)OCC(=O)c2ccc(C)c(S(=O)(=O)N3CCOCC3)c2)cc1OC	18.4% (inactive)
N#CCCC(C#N)(c1cccnc1)N1CCOCC1 (configuration not stated)	-12.1% (inactive)
CC(C)NC(=O)CSc1nnc(COc2ccccc2Cl)o1	11.2% (inactive)
CCCc1cc(=O)[nH]c(SCC(=O)c2c(N)n(CC(C)C)c(=O)n(C)c2=O)n1	84.5% (active)
CCc1ccc(-n2c(=S)sc3c(=O)n(-c4ccccc4OC)c(=S)[nH]c32)cc1	-3.67% (inactive)
CCOC(=O)N1CCN(C(=O)COC(=O)c2cccc(S(C)(=O)=O)c2)CC1	-12.4% (inactive)
Cc1ccccc1CS(=O)(=O)CC1(O)CCN(C(=O)c2cccc(C(F)(F)F)c2)CC1	8.2% (inactive)
CC(=O)Nc1ccc(SCC(=O)NC(=O)c2ccc(Cl)cc2)cc1	-7.06% (inactive)
COc1cccc(CNC(=O)C2CCCN(S(=O)(=O)N3CC(C)CC(C)C3)C2)c1 (configuration not stated)	-1.49% (inactive)
COc1ccc2sc(-c3ccc(S(C)(=O)=O)cc3)c(C#Cc3cncn3C)c2c1	54.7% (active)
COc1cc(-c2nc(S(=O)(=O)c3ccc(Cl)cc3)c(N(C)C)o2)cc(OC)c1OC	-2.14% (inactive)
CCOc1ccc(C(CCc2ccccc2)NC(=O)c2ccc(OC)c(OC)c2)cc1OCC (configuration not stated)	30.5% (inactive)
O=[N+]([O-])c1ccc(C=Nc2ccc(Cl)cc2Cl)s1	53.8% (active)
Clc1ccc(-c2cc(-c3ccccn3)on2)c(Cl)c1	87.7% (active)
Oc1ccc(/C=N/Nc2nc(-c3ccccc3F)nc3ccccc23)c(O)c1	60.2% (active)

Compound	inhibition (viability loss, TRAIL sensitization)
O=C(Nc1cccc2cccnc12)c1ccc2sc([C@H]3C[C@H](O)[C@@H](CO)O3)nc2c1	7.21% (inactive)
c1c2c(cc3sc(N4CCCCC4)nc13)OCCO2	76.5% (active)
COc1ccc(/C=C/CN2CCN(Cc3ccc(C)cc3)C(CCO)C2)cc1 (configuration not stated)	-0.778% (inactive)
CN(C)C(=O)c1cccc(-c2cnc3c(NC=O)cc(-c4ccc(F)cc4)cn23)c1	16.1% (inactive)
O=C(/C=C/c1ccc(Cl)cc1)NCCCn1ccnc1	-4.39% (inactive)
O=C1NC[C@H](Cc2ccc(O)cc2)N(C[C@@H]2CCCN2C[C@H](Cc2ccccc2)N2C[C@H](Cc3ccccc3)N(CC3CCCCC3)C(=O)C2=O)C1=O	-7.58% (inactive)
CNCC(O)c1ccc(O)c(O)c1 (configuration not stated)	-0.467% (inactive)
Cc1cc(C)c(S(=O)(=O)NN=C2c3ccccc3[C@H]3Cc4csc[n+]4[C@@H]23)c(C)c1	-3.55% (inactive)
Fc1ccc(-c2ccc(CNCc3ccccn3)o2)cc1Cl	4.36% (inactive)
Cc1ccc(NC(=O)c2oc3ccccc3c2C)c([N+](=O)[O-])c1	3.18% (inactive)
C[C@H]1COc2cc(N3CCSCC3)ccc2S(=O)(=O)N1	-6.12% (inactive)
COc1ccc(S(=O)(=O)N2CCOCC2)cc1NC(=O)CC1CC2CCC1C2 (configuration not stated)	-19.8% (inactive)
Cn1c(NN)nc2sc3c(c2c1=O)CCC3	-10.7% (inactive)
Cc1ccc(C(=O)COC(=O)CCN2C(=O)C3C4CCC(C4)C3C2=O)cc1C (configuration not stated)	-8.78% (inactive)
CC1=NNC(=O)C1CCC(=O)N/N=C\c1cccc(Cl)c1 (configuration not stated)	-5.29% (inactive)
O=C(CN1C(=O)NC(Cc2ccccc2)(Cc2ccccc2)C1=O)NCC1CCCCC1	-33.8% (inactive)
CC(C)C[C@@H](COc1ccccc1)N1CCN(CC(C)C)CCC1=O	-6.68% (inactive)
COc1ccc(-n2cnc3cc(NCc4ccco4)ccc32)cc1	16.5% (inactive)
O=[N+]([O-])c1ccc2oc(-c3cccc(O)c3)nc2c1	24.5% (inactive)
COC(=O)c1c(NC(=O)COc2ccc(Cl)cc2Cl)sc2c1CC(C)(C)NC2(C)C	92.1% (active)
O=C(O)c1ccc(N/N=C/c2ccc3ncccc3c2)cc1	18.4% (inactive)
C#Cc1ccc(NC(=O)C2(C)CCN2C(=O)Cc2ccc(-c3ccccc3)cc2)cc1 (configuration not stated)	73.3% (active)

Compound	inhibition (viability loss, TRAIL sensitization)
Cc1cc(C)cc(NC(=O)CSc2ccccc2)c1	-3.71% (inactive)
COc1cc(OC)cc(-c2nc(=S)n3ccsc3n2)c1	-7% (inactive)
CC(/C=C/C1(O)C(C)CC(=O)CC1(C)C)OC1OC(CO)C(O)C(O)C1O (configuration not stated)	14.6% (inactive)
Clc1ccc(COn2c(-c3ccc(Cl)cc3Cl)nc3ncccc32)cc1	7.77% (inactive)
COc1ccc(N2CCN(C(CNS(=O)(=O)c3ccc(C)cc3)c3ccccc3)CC2)cc1 (configuration not stated)	-6.83% (inactive)
O=C(O)c1cc(S(=O)(=O)N(Cc2ccccc2)c2ccccc2)ccc1Cl	-9.38% (inactive)
Cc1ccccc1N(C(=O)CNC(=O)c1cccs1)C(C(=O)NC1CCCC1)c1ccncc1 (configuration not stated)	34.8% (inactive)
Cc1cccc(/C(N)=N/OC(=O)c2ccccc2Cl)c1	60.5% (active)
Cc1csc(NC(=O)CSc2ccc(-c3ccc(F)cc3)nn2)n1	-13.9% (inactive)
FC(F)(F)Oc1ccc(-c2cn3cccnc3n2)cc1	34.5% (inactive)
CCN(CC(=O)Nc1ccc(C)c(S(=O)(=O)N(C)C)c1)Cc1ccccc1	9.33% (inactive)
COC(=O)c1ccc(C2C3=C(Nc4nnnn42)c2ccccc2OC3)cc1 (configuration not stated)	-2.52% (inactive)
O=C1/C(=C\c2ccc([N+](=O)[O-])cc2)CS(=O)(=O)C/C1=C/c1ccc([N+](=O)[O-])cc1	91.8% (active)
CCSCc1nc(N)nc(NCCc2ccccc2)n1	-10.6% (inactive)
CC(=O)c1ccc(S(=O)(=O)NC2CC(=O)N(c3ccc4c(c3)OCCO4)C2)cc1 (configuration not stated)	2.78% (inactive)
CCOc1cccc(/C=C/c2ccc3ccccc3n2)c1OC(C)=O	47.3% (inactive)
COCc1cc(=O)oc2cc(NS(=O)(=O)c3ccc(C)cc3)ccc12	2.58% (inactive)
CC(C)(C)OC(=O)C[C@H]1C/C=C\C[C@@H](CC(=O)N[C@H](CO)Cc2ccccc2)C(=O)NC[C@@H](c2ccccc2)OC1=O	-2.43% (inactive)
CN(Cc1ccccc1)C(=O)COC(=O)/C=C/c1ccc2c(c1)OCO2	-10.8% (inactive)
COc1ccc(CCNC(=O)c2c(C)nn(-c3ccccc3)c2Cl)cc1	-4.85% (inactive)
CCCOC1CCCN(Cc2cn(C)nc2-c2ccccc2F)C1 (configuration not stated)	3.04% (inactive)

From PubChem BioAssay AID624354 (Sanford-Burnham Center for Chemical Genomics, 2012)
